Reference: PubChem BioAssay AID2533 (National Center for Advancing Translational Sciences (NCATS), 2010)
Where “and” joins values, the source holds several entries; their conditions need not be identical. Identical values can stand only once. Inconclusive results are not listed. Calls of active or inactive are those of the source. Calls come from the whole dose curve; as a rule, active = well fitted activation curve with a large enough effect; inconclusive = small, poorly fitted or top-dose-only effect; inactive = flat fitted curve, though single readings scatter.

Biological target: Pyruvate kinase PKM (Homo sapiens) (UniProt P14618)
Sequence (P14618 whole entry, looked up, canonical isoform): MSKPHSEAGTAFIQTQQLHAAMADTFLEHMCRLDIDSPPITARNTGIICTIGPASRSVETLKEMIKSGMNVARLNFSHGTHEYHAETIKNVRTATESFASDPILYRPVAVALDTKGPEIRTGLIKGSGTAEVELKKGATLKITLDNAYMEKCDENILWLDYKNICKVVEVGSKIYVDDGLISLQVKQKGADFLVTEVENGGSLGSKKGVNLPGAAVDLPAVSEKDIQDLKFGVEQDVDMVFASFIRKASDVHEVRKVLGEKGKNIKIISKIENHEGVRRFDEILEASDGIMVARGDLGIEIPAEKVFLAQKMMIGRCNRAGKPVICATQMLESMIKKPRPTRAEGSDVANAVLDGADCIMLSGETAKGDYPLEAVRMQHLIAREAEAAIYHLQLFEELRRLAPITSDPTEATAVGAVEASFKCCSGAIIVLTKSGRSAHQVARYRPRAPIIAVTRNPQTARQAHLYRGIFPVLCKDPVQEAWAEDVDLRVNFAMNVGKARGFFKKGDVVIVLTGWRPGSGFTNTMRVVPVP
Test: Confirmation Concentration-Response Assay for Activators of Human Muscle isoform 2 Pyruvate Kinase: for Probe SAR; note: nearly all actives have a fitted effect of over 60% in size
Details: purified PKM2, ATP generation, Kinase-Glo luminescence; series mostly up to 57.5 µM
In short: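 ATP generation was detected by luciferase-coupled luminescence (Kinase-Glo). The reaction ran for 1 hour at room temperature with 0.1 mM ADP, 0.5 mM PEP and 0.1 nM purified hPK-M2 in 50 mM imidazole, pH 7.2, with 7 mM MgCl2. The enzyme was set at intermediate activity so activators could be detected.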
Potency is the fitted concentration of half-maximal effect.

SMILES | Potency
O=C1c2ccccc2C(=O)N1c1cccnc1 | inactive
COc1cc(F)c(S(=O)(=O)N2CCCN(S(=O)(=O)c3cccc(N)c3)CC2)c(F)c1 | 1.16 µM (active) and 1.46 µM (active)
O=S1(=O)N=C(Oc2ccccc2F)c2ccccc21 | inactive
COc1cc(F)c(S(=O)(=O)N2CCCN(S(=O)(=O)c3ccc4c(c3)OCCO4)CC2)c(F)c1 | 58 nM (active)
COc1ccc(-c2sc(N)nc2-c2ccccc2)cc1 | inactive
O=C1CCc2cc([S+](=O)([O-])Nc3ccc(N[S+](=O)([O-])c4ccc5c(c4)CCC(=O)N5)cc3)ccc2N1 | inactive
COc1ccc(NS(=O)(=O)c2ccccc2C(=O)O)cc1 | inactive
COc1cccc(Cn2ncc3c4sc(S(C)=O)cc4n(C)c3c2=O)c1 (centres undefined) | 73 nM (active)
O=C1CCc2cc(S(=O)(=O)Nc3cccc(F)c3)ccc2N1 | 919 nM (active)
O=C1c2ccccc2C(=O)N1c1ccc2ncccc2c1 | inactive
CC(=O)Nc1ccc(S(=O)(=O)N2CCCN(S(=O)(=O)c3ccc4c(c3)OCCO4)CC2)cc1 | 4110 nM (active)
COC(=O)c1ccccc1S(=O)(=O)Nc1ccc(OC)cc1 | inactive
O=S1(=O)N=C(Oc2ccc(Br)cc2)c2ccccc21 | inactive
Cc1ccc(NS(=O)(=O)c2ccc3c(c2)CCC(=O)N3)cc1Cl | 326 nM (active)
Cc1cc(NS(=O)(=O)c2ccc3c(c2)CCC(=O)N3)ccc1Cl | 517 nM (active)
Cc1cc(NS(=O)(=O)c2ccc3c(c2)CCC(=O)N3)ccc1F | 461 nM (active)
Cc1ccc(NS(=O)(=O)c2ccc3c(c2)CCC(=O)N3)cc1 | 5800 nM (active)
Cc1ccc(-c2nc3cccc(C)n3c2Nc2ccc(F)cc2)o1 | inactive
Cc1cc2c(s1)c1cnn(Cc3cc(F)c(F)cc3F)c(=O)c1n2C | 1120 nM (active)
